Consider 38 molecules from ChEMBL document CHEMBL2218924, “A broad activity screen in support of a chemogenomic map for kinase signalling research and drug discovery” (Biochem J, 2013).

Assay [1] has as its target Mitogen-activated protein kinase 11 (Homo sapiens) (UniProt Q15759). Conditions: at 1 µM.
Assay [2] has the same target. Conditions: at 10 µM.
Assay [3] concerns the target T1, Mitogen-activated protein kinase 13 (Homo sapiens) (UniProt O15264).
T1 sequence (whole entry): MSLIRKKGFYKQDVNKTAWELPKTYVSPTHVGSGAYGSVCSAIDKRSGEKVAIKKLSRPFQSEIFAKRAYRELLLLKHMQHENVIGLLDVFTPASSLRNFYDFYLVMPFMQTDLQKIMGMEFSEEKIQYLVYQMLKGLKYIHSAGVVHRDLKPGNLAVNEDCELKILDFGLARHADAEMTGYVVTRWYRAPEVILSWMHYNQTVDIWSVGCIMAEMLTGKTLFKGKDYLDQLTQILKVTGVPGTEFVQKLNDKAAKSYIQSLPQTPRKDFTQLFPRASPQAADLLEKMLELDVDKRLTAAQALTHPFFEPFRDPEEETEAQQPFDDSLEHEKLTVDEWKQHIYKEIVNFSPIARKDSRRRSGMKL
To be noted: at 10 µM.

Assay [4] deals with T2, Serine/threonine-protein kinase Sgk1 (Homo sapiens) (UniProt O00141).
T2 sequence (whole entry): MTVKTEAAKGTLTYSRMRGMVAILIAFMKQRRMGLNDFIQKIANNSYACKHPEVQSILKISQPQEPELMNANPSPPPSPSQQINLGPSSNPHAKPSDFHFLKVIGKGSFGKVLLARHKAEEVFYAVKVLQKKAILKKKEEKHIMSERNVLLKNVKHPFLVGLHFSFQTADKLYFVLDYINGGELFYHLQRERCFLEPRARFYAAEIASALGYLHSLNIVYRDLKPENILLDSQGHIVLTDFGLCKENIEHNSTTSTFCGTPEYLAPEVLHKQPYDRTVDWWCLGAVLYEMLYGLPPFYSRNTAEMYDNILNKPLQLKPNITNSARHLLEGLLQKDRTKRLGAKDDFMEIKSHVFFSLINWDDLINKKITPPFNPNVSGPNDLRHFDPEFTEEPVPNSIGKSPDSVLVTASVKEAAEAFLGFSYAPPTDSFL
Conditions: at 1 µM.

Assay [5] addresses T2, Serine/threonine-protein kinase Sgk1 (Homo sapiens). Conditions: at 10 µM.
Assay [6] addresses T3, Serine/threonine-protein kinase Sgk2 (Homo sapiens) (UniProt Q9HBY8).
T3 sequence (whole entry): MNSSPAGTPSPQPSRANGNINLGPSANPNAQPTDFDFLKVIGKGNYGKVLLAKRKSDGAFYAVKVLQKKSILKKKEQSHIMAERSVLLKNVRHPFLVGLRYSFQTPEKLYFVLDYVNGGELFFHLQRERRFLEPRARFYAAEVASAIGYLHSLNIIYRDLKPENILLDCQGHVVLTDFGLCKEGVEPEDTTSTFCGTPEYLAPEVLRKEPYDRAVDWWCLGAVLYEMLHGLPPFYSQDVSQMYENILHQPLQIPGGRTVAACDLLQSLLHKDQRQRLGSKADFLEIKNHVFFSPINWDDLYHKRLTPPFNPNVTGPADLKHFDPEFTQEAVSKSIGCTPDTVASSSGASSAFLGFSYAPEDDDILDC
To be noted: at 10 µM.

For assay [7], the target named is T4, Serine/threonine-protein kinase Sgk3 (Homo sapiens) (UniProt Q96BR1).
T4 sequence (whole entry): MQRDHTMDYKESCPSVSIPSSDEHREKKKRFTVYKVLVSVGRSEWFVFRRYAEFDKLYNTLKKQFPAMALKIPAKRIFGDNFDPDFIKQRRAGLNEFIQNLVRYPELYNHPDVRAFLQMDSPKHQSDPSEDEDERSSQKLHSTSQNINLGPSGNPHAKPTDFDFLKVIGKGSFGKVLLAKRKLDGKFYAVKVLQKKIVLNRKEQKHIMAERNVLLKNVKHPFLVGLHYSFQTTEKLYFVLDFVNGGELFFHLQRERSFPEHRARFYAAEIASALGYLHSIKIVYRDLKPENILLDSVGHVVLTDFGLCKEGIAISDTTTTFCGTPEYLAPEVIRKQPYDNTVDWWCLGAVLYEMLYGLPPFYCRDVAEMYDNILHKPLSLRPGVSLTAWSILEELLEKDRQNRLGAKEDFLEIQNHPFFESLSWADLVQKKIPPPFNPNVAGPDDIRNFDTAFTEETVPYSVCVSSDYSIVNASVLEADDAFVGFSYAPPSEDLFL
Conditions: at 10 µM.

Assay [8] concerns the target Serine/threonine-protein kinase SIK1 (Homo sapiens) (UniProt P57059). To be noted: at 1 µM.
Assay [9] concerns the target T1, Mitogen-activated protein kinase 13 (Homo sapiens). Conditions: at 1 µM.
The target in assay [10] is T3, Serine/threonine-protein kinase Sgk2 (Homo sapiens). To be noted: at 1 µM.

Chain of Serine/threonine-protein kinase SIK1 (Homo sapiens) (P57059 whole entry): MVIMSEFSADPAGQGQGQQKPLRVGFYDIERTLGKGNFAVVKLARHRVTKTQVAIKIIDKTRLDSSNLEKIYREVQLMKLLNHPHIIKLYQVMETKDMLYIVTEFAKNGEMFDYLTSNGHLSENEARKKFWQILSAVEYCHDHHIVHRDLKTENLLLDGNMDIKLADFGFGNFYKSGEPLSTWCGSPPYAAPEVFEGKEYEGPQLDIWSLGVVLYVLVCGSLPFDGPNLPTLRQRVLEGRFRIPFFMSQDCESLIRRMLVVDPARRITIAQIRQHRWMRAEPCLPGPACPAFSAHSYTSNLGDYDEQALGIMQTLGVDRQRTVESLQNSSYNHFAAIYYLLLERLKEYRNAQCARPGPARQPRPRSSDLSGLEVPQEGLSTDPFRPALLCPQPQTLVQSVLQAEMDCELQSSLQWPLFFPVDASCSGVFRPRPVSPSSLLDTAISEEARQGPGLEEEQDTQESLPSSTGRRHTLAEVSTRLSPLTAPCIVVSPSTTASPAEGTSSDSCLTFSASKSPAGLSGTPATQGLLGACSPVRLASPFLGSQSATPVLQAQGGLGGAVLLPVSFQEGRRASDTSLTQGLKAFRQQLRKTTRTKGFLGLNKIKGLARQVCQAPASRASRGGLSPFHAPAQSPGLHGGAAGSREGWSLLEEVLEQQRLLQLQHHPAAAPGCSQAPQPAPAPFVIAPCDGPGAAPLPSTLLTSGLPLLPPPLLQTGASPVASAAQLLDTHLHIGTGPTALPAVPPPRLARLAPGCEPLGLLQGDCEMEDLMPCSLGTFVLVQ
Chain of Mitogen-activated protein kinase 11 (Homo sapiens) (Q15759 whole entry): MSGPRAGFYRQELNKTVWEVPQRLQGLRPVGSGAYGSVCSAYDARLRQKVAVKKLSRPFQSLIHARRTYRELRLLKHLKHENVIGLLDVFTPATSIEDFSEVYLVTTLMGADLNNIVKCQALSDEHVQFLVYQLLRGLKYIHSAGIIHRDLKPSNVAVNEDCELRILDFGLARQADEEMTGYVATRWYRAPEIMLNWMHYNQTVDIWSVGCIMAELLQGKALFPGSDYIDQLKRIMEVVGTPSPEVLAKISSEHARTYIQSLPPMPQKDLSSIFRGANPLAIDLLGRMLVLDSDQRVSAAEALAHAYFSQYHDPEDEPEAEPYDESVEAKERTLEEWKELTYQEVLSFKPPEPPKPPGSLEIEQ

`O=c1cc(N2CCNCC2)oc2c(-c3ccccc3)cccc12`: the residual activity in [1] amounted to 95%; in assay [2], 105%; in [3] it was 83%; in assay [4], 80%; in assay [5], 98%; in [6] it was 79%. For the same molecule, the residual activity in [7] worked out at 90%; in [8], 82%.

Consider `Nc1nc(Nc2ccc(S(N)(=O)=O)cc2)nn1C(=O)c1c(F)cccc1F`, for which the residual activity amounted to 102% in [1]; 77% in [2]; 31% in assay [3]; 124% in [4]; 75% in assay [5]; 49% in [6]. In addition, the residual activity in assay [7] is 79%; in assay [8], 50%.

`CN(C)S(=O)(=O)c1ccc2c(c1)/C(=C/c1cc3c([nH]1)CCCC3)C(=O)N2`: the residual activity in assay [1] is 94%; in assay [9], 97%; in assay [3], 96%; in [4], 82%; in assay [5], 96%; in [10], 115%. For the same molecule, the residual activity in assay [6] is 95%.

On to `O=c1c(-c2ccc(F)cc2)c(-c2ccncc2)[nH]n1-c1ccc(Cl)cc1`, for which the residual activity was determined as 23% in assay [1], 5% in assay [2], 101% in assay [5] and 141% in assay [8].

In the case of `O=C1Cc2c([nH]c3ccc([N+](=O)[O-])cc23)-c2ccccc2N1`, the residual activity in [1] was determined as 100%; in assay [2], 103%; in [10], 65%; in assay [6] it was 68%; in assay [8] it was 100%.

As to `O=C1Cc2c([nH]c3ccc(Br)cc23)-c2ccccc2N1`, the residual activity in [1] came to 98%; in assay [2], 89%; in assay [9], 98%; in [3], 68%; in assay [4], 95%; in [5], 81%. The residual activity was 99% in assay [10], 74% in assay [6], 83% in assay [7] and 91% in assay [8].

Take `CCOc1nc(NC(=O)Cc2cc(OC)ccc2OC)cc(N)c1C#N`: the residual activity in [4] turned out to be 79%; in assay [5] it was 100%.

For the molecule `Nc1n[nH]c2nc3ccccc3nc12`, the residual activity is 98% in assay [3], 92% in assay [10], 45% in [6] and 118% in assay [8].

Consider `COc1cc2ncnc(Nc3cccc(Cl)c3)c2cc1OC`, for which the residual activity came out at 45% in [2]; 118% in [9]; 109% in [3]; 89% in assay [4]; 113% in assay [5]; 77% in [10]. Further, the residual activity worked out at 70% in [6] and 84% in [8].

Take `O=C(Nc1nc2ccccc2n1CCN1CCOCC1)c1cccc([N+](=O)[O-])c1`: the residual activity in assay [9] was 109%; in [3] it was 87%; in assay [10] it was 108%; in [6], 75%; in [8] it was 70%.

`CCCCc1c(-c2ccc(O)cc2)[nH]c2nccnc12`: the residual activity in assay [9] is 98%; in assay [3], 88%; in assay [10], 92%; in [6], 90%; in assay [7], 75%; in assay [8], 69%.

With `CC(C)c1nn(-c2c(Cl)cccc2Cl)c2nc(Cc3ccc(OCCO)cc3)[nH]c(=O)c12`, the residual activity came out at 105% in assay [2]; 59% in [3]; 99% in assay [4]; 103% in assay [5]; 97% in [10]; 91% in assay [6]. In addition, the residual activity in [7] is 81%; in [8] it was 109%.

Turning to `COc1ccc(Cl)cc1NC(=O)Nc1cc(C)nc2ccccc12`, the residual activity in [4] was 80%; in assay [5], 73%; in [7] it was 78%; in assay [8], 93%.

Regarding `CCN(CC)CCNC(=O)c1c(C)[nH]c(/C=C2\C(=O)Nc3ccc(Cl)cc32)c1C`, the residual activity was 59% in [4]; 23% in assay [5]; 60% in assay [10]; 32% in assay [6]; 73% in [7]; 31% in assay [8].

Take `CCN1/C(=C/C(C)=O)Sc2ccc(OC)cc21`: in assay [7], the residual activity came to 65%.

`COc1ccc2c(c1)c(C1=C(c3c[nH]c4ccccc34)C(=O)NC1=O)cn2CCCN(C)C`: the residual activity was 100% in assay [3]; 107% in assay [4]; 56% in assay [5]; 80% in assay [10]; 41% in [6]; 77% in [8].

Turning to `Cc1cc(C)c(/C=C2\C(=O)Nc3ccccc32)[nH]1`, the values for the residual activity in assay [9], in assay [10] and in [6] were 124%, 80% and 67%, respectively.

Regarding `O=C(Nc1ccc(Cl)cc1)c1ccccc1NCc1ccncc1`, the residual activity in [5] was 128%; in [6], 72%.

With `O=C1NC(=O)C(c2c[nH]c3ccccc23)=C1c1c[nH]c2ccccc12`, the residual activity in assay [3] stood at 99%; in [4] it was 76%; in [5], 65%; in [10] it was 78%; in assay [6] it was 29%; in assay [8], 81%.

On to `NCCNc1ncc(C(N)=O)c(Nc2cccc(C(F)(F)F)c2)n1`, for which the residual activity in [2] came to 104%; in assay [9] it was 114%; in assay [3] it was 101%; in [4], 81%; in [5] it was 129%; in assay [10], 82%. The residual activity turned out to be 78% in assay [6], 66% in [7] and 63% in assay [8].

Regarding `N#Cc1c(NC(=O)c2cccc3ccccc23)sc2c1CCCC2`, the residual activity stood at 90% in assay [6], 86% in [7] and 136% in [8].

As for `c1ccc(-c2cnc(Nc3ccc(OCCN4CCCC4)cc3)s2)cc1`, the figures for the residual activity in [9], in assay [3] and in assay [8] were 103%, 103% and 53%, respectively.

As to `O=C1NC(=O)C(c2cn(CCCn3ccnc3)c3ccccc23)=C1Nc1ccccc1`, the residual activity in assay [4] is 46%; in assay [5] it was 14%; in assay [10], 52%; in assay [6] it was 12%; in [8], 79%.

`O=C(c1cc2cc(O)ccc2[nH]1)c1cc2cc(O)ccc2[nH]1`: the residual activity in [4] was determined as 68%; in assay [5] it was 28%; in assay [10] it was 62%; in [6] it was 18%; in assay [7], 52%; in assay [8] it was 39%.

Regarding `NC(=O)c1cccc(-c2cc(Nc3ccc(OC(F)(F)F)cc3)ncn2)c1`, the residual activity is 96% in assay [3]; 159% in assay [5]; 92% in [10]; 92% in assay [6]; 96% in [8].

As for `N#C/C(=C\c1ccc(O)c(O)c1)C(=O)NCc1ccccc1`, the residual activity amounted to 125% in assay [9]; 79% in assay [4]; 32% in assay [5]; 61% in assay [10]; 17% in assay [6]; 73% in [7]. The residual activity in [8] turned out to be 88%.

Take `O=C1C(Cl)=C(N2C(=O)CCC2=O)C(=O)c2ccccc21`: the residual activity worked out at 92% in assay [2]; 95% in [9]; 92% in assay [3]; 90% in [4]; 100% in assay [5]; 97% in assay [6]. Besides, the figures for the residual activity in assay [7] and in assay [8] were 82% and 122%, respectively.

Take `Nc1nccc(-c2c(-c3ccc(F)cc3)ncn2C2CCNCC2)n1`: the residual activity was determined as 75% in [7] and 132% in [8].

Turning to `O=S(=O)(c1cccc2cnccc12)N1CCCNCC1`, the residual activity in [4] was 84%; in assay [6], 67%; in assay [8], 126%.

For the molecule `N#C/C(=C1/Nc2ccccc2S1)c1ccnc(NCCc2cccnc2)n1`, the residual activity in [9] is 78%; in assay [3], 48%; in assay [8] it was 146%.

Turning to `Oc1cccc(-c2nc(N3CCOCC3)c3oc4ncccc4c3n2)c1`, the residual activity in assay [6] amounted to 66%; in assay [8], 91%.

Turning to `O=S(=O)(NCCNC/C=C/c1ccc(Br)cc1)c1cccc2cnccc12`, the results for the residual activity in assay [6] and in [8] were 30% and 137%, respectively.

Consider `O=C1NC(=O)C(c2cn(CCCO)c3ncccc23)=C1c1cnccn1`, for which the residual activity in assay [9] stood at 99%; in assay [3] it was 94%; in assay [6], 92%; in [8] it was 129%.

As to `Cn1c2ccccc2c2c3c(c4c5ccccc5n(CCC#N)c4c21)CNC3=O`, the residual activity in assay [2] turned out to be 100%; in assay [9], 99%; in assay [4], 82%; in assay [5] it was 40%; in assay [10], 76%; in assay [6], 47%. Moreover, in assay [8], the residual activity stood at 9%.

With `O=C1Nc2ccccc2/C1=C\c1c(Cl)[nH]c2ccccc12`, the residual activity in assay [1] stood at 99%; in assay [6], 77%; in assay [7], 79%; in assay [8], 120%.

`O=c1cc(N2CCOCC2)oc2c(-c3ccccc3)cccc12`: the residual activity is 101% in assay [9], 71% in assay [3], 75% in assay [4] and 74% in assay [7].

`COc1ccc(COc2ccc(Cc3cnc(N)nc3N)cc2OC)cc1`: the residual activity in assay [10] is 108%.

In the case of `CC(C)N(CCC(=O)c1ccc2ccccc2c1)Cc1ccccc1`, the residual activity in assay [4] was 78%; in assay [5], 100%; in assay [7], 85%; in [8], 79%.
